From publication PMC5540273 (PLoS ONE, 2017)

tested on: TNK1; details: concentration: 1 μM, replicates: in singlicate; n = 1
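Also: KINOMEscan kinase panel screen.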

Row | Structure (SMILES) | %Inh [%]
1 | COc1cccc(NC(=O)NC2CCN(c3ccnc(Nc4cc(OC)c(OC)c(OC)c4)n3)C2)c1 (centres unmarked) [GSK1379763] | 0
2 | O=C(O)C(F)(F)F.O=C(O)C(F)(F)F.O=c1[nH]ccc2nc(N[C@@H]3CCCNC3)nc(Nc3ccc(S(=O)(=O)N4CCOCC4)cc3)c12 [GSK2177277] | 73
3 | CCCCc1nn2ncccc2c1-c1ccnc(Nc2ccc(N3CCN(C)CC3)cc2)n1 [GW684941] | 86
4 | CN(c1ccc(NC(=O)Nc2cc(C(F)(F)F)ccc2F)cc1)c1ccnc(Nc2ccc(S(N)(=O)=O)cc2)n1 [GW809893] | 54
5 | Nc1ncc(-c2cccnc2)c2scc(-c3ccc4c(c3)CCN4C(=O)Cc3ccccc3)c12 [GSK683281] | 19
6 | Cc1ccc(C(=O)Nc2ccc(Nc3ccnc4cc(-c5nccs5)ccc34)cc2O)cc1.Cl [GW494702] | 46
7 | COc1cc(Nc2nccc(N3CCC(NC(=O)c4cc5ccccc5s4)C3)n2)cc(OC)c1OC (centres unmarked) [GSK1379760] | 0
8 | O=C(Nc1cccc(-c2nn3ccccc3c2-c2ccnc(Nc3cccc(F)c3)n2)c1)c1c(F)ccc(F)c1Cl [GSK357952] | 91.6
9 | CN(C)Cc1ccc(-c2ccc3c(Nc4ccc(Oc5ccccn5)cc4)ccnc3c2)o1 [GW567148] | 29
10 | CNC(=O)c1ccccc1Nc1nc(Nc2ccc(N3CCOCC3)cc2)ncc1Cl.Cl [GSK1576028] | 100
11 | Cl.Cl.NCC(NC(=O)c1cc(-c2ccccc2)c(-c2ccnc3[nH]ccc23)s1)c1ccccc1 (centres unmarked) [GSK1321561] | 0
12 | COc1ccc(Nc2nccc(N3CCC(NC(=O)Nc4cccc(OC)c4)C3)n2)cc1 (centres unmarked) [GSK1379742] | 0
13 | COC(=O)Nc1nc2cc(Oc3ccc(NC(=O)Nc4cc(C(F)(F)F)ccc4F)cn3)ccc2[nH]1.Cl.Cl [GW681170] | 0
14 | O=C(Nc1n[nH]c2cc(-c3ccoc3)ccc12)C1CC1 [SB-738481] | 0
15 | CSc1cccc2c(-c3ccncn3)c(-c3ccc(F)cc3)nn12 [GW514786] | 8
16 | c1ccc(Oc2ccc(Nc3ccnc4cc(-c5ccc(CNCCN6CCOCC6)o5)ccc34)cc2)nc1 [GW567145] | 27
17 | Nc1ncnc2c1nc(-c1ccccc1)n2-c1ccccc1 [SKF-97293] | 8
18 | Cl.c1ccc(-c2ccc3c(Nc4ccc5[nH]ccc5c4)ccnc3c2)nc1 [GW440138] | 24
19 | Cl.NC(=O)c1cccc(Nc2nccc(Nc3ccc(Oc4c(Cl)cccc4Cl)c(Cl)c3)n2)c1 [GW659009] | 36
20 | Cc1occc1-c1ncc(OC[C@@H](N)Cc2c[nH]c3ccccc23)cc1-c1ccc2[nH]nc(C)c2c1.O=C(O)C(F)(F)F [GSK682037] | 15
21 | Cc1ccc(C(=O)N2CC[C@@H](O)C2)cc1-n1c(C)cc(OCc2ccc(F)cc2F)c(Br)c1=O | 0
22 | Oc1cc(Nc2ccnc3cc(I)ccc23)ccc1F [GW552771] | 4
23 | c1ccc(-c2n[nH]cc2Nc2ccnc3ccccc23)nc1 [GW694077] | 0
24 | CC(C)c1nc(-c2cccc(NS(=O)(=O)c3c(F)cccc3F)c2F)c(-c2ccnc(Nc3ccc(N4CCOCC4)nc3)n2)s1 [GSK2008607] | 100
25 | Cn1cc(-c2[nH]c3cc(NC(=O)[C@H](N)C4CCCCC4)cc4c3c2C=NNC4=O)cn1 | 68
26 | C[C@@H](Oc1cc(-n2cnc3cc(-c4ccnc(NCCS(C)(=O)=O)c4)ccc32)sc1C(N)=O)c1ccccc1Cl [GSK907232] | 17
